KCNQ2 block: blocks the rat KCNQ2 potassium channel | AID 2156 | O88943 | B-score at 10 µM | CHO-K1 KCNQ2, FluxOR thallium flux, 20 min; hits give low values | 310,000 tested, 1.1% active;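 active = fluorescence ratio B-score at most minus 3 library SDs, with starting brightness B-score within 2 library SDs, cut at about -5.5 in these data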
KCNQ2 pot: KCNQ2 (rat) channel potentiation. 310,000 tested, 0.54% active. B-score at 10 µM. CHO-K1 KCNQ2, FluxOR thallium flux fluorescence; hits give high values;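 active = fluorescence ratio B-score at least 3 SD of library B-scores, with initial fluorescence B-score within 3 of them, cut at about 5.3 in these data; same plate scores as AID 2156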;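 note: B-score of peak minus minimum over baseline fluorescence ratio after K+ and Tl+ stimulus; positive B-score means potentiation of KCNQ2 with more thallium influx and brighter signal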
KCNQ2 inh conf: confirmation of rat KCNQ2 potassium channel inhibitors | shares compounds with KCNQ2 block | KCNQ2-expressing cells, thallium flux, inhibition; hits give low values | activity change, negative = inhibition, % at 10 µM | 1,000 tested, 57% active | AID 493025;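 note: 0% = vehicle wells and values are ratio percent relative to vehicle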
KCNQ1 spec: selectivity of KCNQ2 inhibitors against human KCNQ1; 1,000 tested, 15% active; AID 493026; KCNQ1-expressing cells, FluxOR thallium flux fluorescence; hits give low values; activity change, negative = inhibition, % at 10 µM; shares compounds with KCNQ2 block;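 active = activity change at least 3 SD of negative controls below their mean in both duplicate wells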;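 note: CHO cells stably transfected with KCNQ1 and depolarized by potassium stimulus; peak minus minimum fluorescence over baseline after thallium addition; 0% = vehicle negative control and -100% = blank without thallium stimulus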
Target sequence (P51787 whole entry, looked up): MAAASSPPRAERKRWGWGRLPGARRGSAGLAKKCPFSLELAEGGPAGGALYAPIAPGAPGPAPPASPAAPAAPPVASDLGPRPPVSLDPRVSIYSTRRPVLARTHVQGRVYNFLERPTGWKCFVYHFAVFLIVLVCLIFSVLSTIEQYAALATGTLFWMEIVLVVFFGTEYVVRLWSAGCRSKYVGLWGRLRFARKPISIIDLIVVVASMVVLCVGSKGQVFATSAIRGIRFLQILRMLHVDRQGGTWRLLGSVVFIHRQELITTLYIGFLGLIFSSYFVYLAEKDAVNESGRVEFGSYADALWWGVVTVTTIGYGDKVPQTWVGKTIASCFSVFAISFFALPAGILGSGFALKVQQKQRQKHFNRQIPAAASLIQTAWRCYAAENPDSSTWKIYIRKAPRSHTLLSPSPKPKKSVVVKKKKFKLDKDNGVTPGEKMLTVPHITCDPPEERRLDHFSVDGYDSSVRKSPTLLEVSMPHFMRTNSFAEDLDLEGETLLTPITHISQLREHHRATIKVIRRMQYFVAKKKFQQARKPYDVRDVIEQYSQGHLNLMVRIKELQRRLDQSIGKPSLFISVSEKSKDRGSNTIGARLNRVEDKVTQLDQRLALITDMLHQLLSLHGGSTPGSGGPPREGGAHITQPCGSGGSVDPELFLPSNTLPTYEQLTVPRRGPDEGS
CHO Tl ctr: activity in parental CHO cells lacking KCNQ2. activity change, % at 10 µM. 1,000 tested, 14% active. shares compounds with KCNQ2 block. thallium flux counter-screen; hits give low values;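 note: 0% = vehicle negative controls with stimulus buffer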
KCNQ2 patch conf: confirmation of rat KCNQ2 potassium channel inhibitors; 550 tested, 49% active; calls only at 10 µM; shares compounds with KCNQ2 block; KCNQ2-expressing cells, automated patch clamp current
* = called active by the depositor; i = inactive; x = no result shown; + = active, no number. A selection: hits, their analogues and other compounds. The true share with any hit is near 1.6%. Unless noted, the rule behind the calls is not given here.

SMILES	KCNQ2 block	KCNQ2 pot	others
COc1cc2c(cc1Cl)/C(=C\CCN(C)C)c1ccccc1S2	i	x
Cc1ccc(-c2cc(C(=O)O)c3cc(Br)ccc3n2)o1	i	1.7
O=C(NC(=S)N1CCc2ccccc21)c1ccccc1	i	14*
COc1ccc(CNCCC(c2ccccc2)c2ccc(OC(C)C)cc2)cc1OC (stereo not drawn)	i	x
CCN1CCN(S(=O)(=O)c2ccc(Cl)c(C(=O)N(C)Cc3cccc(Cl)c3Cl)c2)CC1	-6.9*	-6.9	KCNQ2 inh conf=i;KCNQ1 spec=i;CHO Tl ctr=i
COC(=O)C1=C(C)NC(C)=C(C(=O)O[C@@H]2CCCN(Cc3ccccc3)C2)[C@@H]1c1cccc([N+](=O)[O-])c1	-5.8*	-5.8
CCOc1nc(-c2ccccc2)ncc1Oc1ccccc1	i	x
CCN(C(=S)Nc1ccc(C(C)=O)cc1)C1CCCCC1	i	x
CC(=O)N1c2ccc(S(=O)(=O)NCC3CCC(C(=O)Nc4cc(C)ccn4)CC3)cc2CC1C (stereo not drawn)	i	0.08
CCOC(=O)N1CCN(c2nc3ccccc3nc2C(C#N)C(=O)NCCc2ccccc2)CC1 (stereo not drawn)	-8.7*	-8.7	KCNQ2 inh conf=i;KCNQ1 spec=i;CHO Tl ctr=i
O=C(CCCOc1ccc(Cl)cc1Cl)N1CCCc2ccccc21	-14*	-14	KCNQ2 inh conf=i;KCNQ1 spec=i;CHO Tl ctr=i
CCCCNc1c(-c2ccc(SC3CCCCC3)cc2)nc2ccccn12	i	x
O=C(CSc1nnc(-c2ccncc2)o1)N1CCc2ccccc2C1	i	0.05
Cn1c(C(=O)N2CCCCCC2)cc2c(=O)n(C)c3ccccc3c21	i	0.64
Cc1ccc(/C=C2/C(=O)ON=C2c2ccccc2)o1	-9*	-9	KCNQ2 inh conf=-24%*;KCNQ1 spec=i;CHO Tl ctr=i;KCNQ2 patch conf=i
Cc1ccc(NC(=O)C(NC2CCCC2)c2ccccc2)cc1Cl (stereo not drawn)	-6.8*	-6.8	KCNQ2 inh conf=-36%*;KCNQ1 spec=-39%*;CHO Tl ctr=-36%*;KCNQ2 patch conf=i
CCn1c(=O)c(C(=O)NCCc2ccc(OC)c(OC)c2)c(O)c2ccccc21	i	x
O=c1cc2oc3cc(O)c(O)cc3c(-c3ccccc3[N+](=O)[O-])c-2cc1O	i	2.6
S=c1nccc(-c2ccc(Cl)cc2)[nH]1	i	x
CC(=O)N1c2ccc(S(=O)(=O)NCCc3ccc(Cl)cc3)cc2CC1C (stereo not drawn)	i	x
Cc1cc(N/N=C2\CC(C)CC(C)(C)C2)nc2ccccc12 (stereo not drawn)	-5.6*	-5.6
Cc1ccccc1-n1ncc2c1CC(C)(C)CC2NC(=O)CCC(F)(F)F (stereo not drawn)	i	x
CC(=O)N1c2ccc(S(=O)(=O)N3CCC(C(=O)NCc4ccccc4Cl)CC3)cc2CC1C (stereo not drawn)	i	x
C=CCn1c(Sc2ncc([N+](=O)[O-])s2)n[nH]c1=O	-9.8*	-9.8	KCNQ2 inh conf=-40%*;KCNQ1 spec=i;CHO Tl ctr=i;KCNQ2 patch conf=i
COc1ccc(/C=N/n2c(N)nc(-c3ccccc3)c2-c2ccccc2)cc1	-7*	-7	KCNQ2 inh conf=i;KCNQ1 spec=i;CHO Tl ctr=i
SMILES	KCNQ2 block	KCNQ2 pot	others
COc1ccccc1/C=N/OCc1cc(C(C)=O)ccc1OC	i	x
O=C(/C=C/c1ccc(S(=O)(=O)N2CCOCC2)cc1)OCC(=O)c1ccc([N+](=O)[O-])cc1	i	0.08
CCc1nc(SCC(=O)N2c3ccccc3CC2C)c2c(C)c(C)sc2n1 (stereo not drawn)	-6.7*	-6.7	KCNQ2 inh conf=-20%*;KCNQ1 spec=i;CHO Tl ctr=i;KCNQ2 patch conf=i
CCc1ccc(OCC(=O)N2CCN(c3ccccn3)CC2)c(Br)c1	i	0.22
CSCC[C@H](NS(=O)(=O)c1ccc(C)cc1)C(=O)N1CCC(C(=O)N[C@@H](Cc2ccc(O)cc2)C(=O)O)CC1	i	0.67
CCCC(=O)NCc1ccccc1Cl	i	x
CC1C(=O)N2CCCc3cc(S(=O)(=O)N(C)CCC#N)cc1c32 (stereo not drawn)	i	x
CCn1c(SC(C)C(=O)NC2CCCc3ccccc32)nnc1-c1cccs1 (stereo not drawn)	-8.4*	-8.4	KCNQ2 inh conf=i;KCNQ1 spec=i;CHO Tl ctr=i
Cc1ccc(NC(=O)C(Nc2cccc(C)c2)c2ccccc2)cc1 (stereo not drawn)	-7.4*	-7.4	KCNQ2 inh conf=-28%*;KCNQ1 spec=i;CHO Tl ctr=i;KCNQ2 patch conf=i
COc1ccccc1NC(=O)C1=C(C)NC(SCC(=O)c2ccccc2)=C(C#N)C1c1ccco1 (stereo not drawn)	-12*	-12	KCNQ2 inh conf=i;KCNQ1 spec=i;CHO Tl ctr=i
CS(=O)(=O)N(CC(=O)Nc1ccc(S(=O)(=O)N2CCOCC2)cc1)c1ccccc1Br	i	0.08
O=C(O)c1ccc(NC(=S)N2CCCCC2)cc1	i	0.58
COc1cc(C(=O)NCCC(=O)NCc2c(F)cc(F)cc2F)cc(OC)c1OC	i	x
O=C(Oc1ccc2ccccc2c1Br)N1CCCCCC1	-6.7*	-6.7	KCNQ2 inh conf=i;KCNQ1 spec=i;CHO Tl ctr=i
Cc1nn(C)c(Oc2cccc(Cl)c2)c1C#N	i	x
CCCCN(C)c1nc(-c2ccco2)c2c(c1C#N)CC(C)(C)OC2	-8.2*	-8.2	KCNQ2 inh conf=i;KCNQ1 spec=i;CHO Tl ctr=i
CCC1(C)Cc2ccccc2-c2[nH]c(=S)[nH]c(=O)c21 (stereo not drawn)	i	1.2
COc1cc(-c2nc3ccccn3c2NCc2ccccc2)ccc1SC1CCCCC1	-8.7*	-8.7	KCNQ2 inh conf=i;KCNQ1 spec=i;CHO Tl ctr=i
CC(N1CCOC1=O)S(=O)(=O)c1ccccc1 (stereo not drawn)	i	x
CCc1noc(C)c1C(=O)N1CCCC1	i	0.57
CCOc1cc(CNCCO)cc(Br)c1OCc1ccc(Cl)cc1	-8.1*	-8.1	KCNQ2 inh conf=i;KCNQ1 spec=i;CHO Tl ctr=i
CSc1ncc(C(=O)Nc2cccnc2)c(C(F)(F)F)n1	i	x
COc1ccc(NC(=O)CCCC(=O)OCC(=O)c2cccc(OC)c2)cc1	i	x
O=C(CSc1nc2ccccc2c(=O)n1NC(=O)c1ccccc1)c1ccc(Cl)cc1	-10*	-10	KCNQ2 inh conf=-30%*;KCNQ1 spec=i;CHO Tl ctr=i;KCNQ2 patch conf=+
CC(C)(C)c1ccc(CN(Cc2ccco2)Cc2nnnn2C2CCCC2)cc1	-12*	-12	KCNQ2 inh conf=-24%*;KCNQ1 spec=i;CHO Tl ctr=i;KCNQ2 patch conf=i
SMILES	KCNQ2 block	KCNQ2 pot	others
COc1cc(C)c(C(=O)CSc2nnc(CNC(=O)c3ccco3)n2C)cc1C	i	x
CCCCN(CC)CCNC(=O)c1cc2c(-c3ccc(Cl)cc3)nn(C)c2s1	-8.4*	-8.4	KCNQ2 inh conf=-35%*;KCNQ1 spec=i;CHO Tl ctr=i;KCNQ2 patch conf=i
Cc1ccc(NC(=O)CSc2nc(NS(=O)(=O)c3ccccc3)cc(=O)[nH]2)cc1	i	0.93
CCOC(=O)C1=NNC(C(=O)c2ccccc2)C1c1ccc(C)cc1 (stereo not drawn)	i	x
CN1CCN(c2nnc(-c3ccccc3)c(-c3ccccc3)n2)CC1	i	1
CC(C)(CN1CCN(C(c2ccccc2)c2ccccc2)CC1)NS(=O)(=O)c1ccccc1	i	4.1
O=C1N=C(N2CCOCC2)S/C1=C\c1cccs1	i	8.8*
O=C(COC(=O)c1cccc(S(=O)(=O)N2CCCC2)c1)Nc1ccccc1	i	1.6
COc1ccc(CC(=O)Nc2cccc(SC)c2)cc1OC	i	0.25
COc1ccc(NC(=O)CN(C)C(=O)c2ccccc2CCc2ccccc2)cc1	i	x
COc1ccccc1NC(=O)Nc1cc(C(C)C)ccc1C	i	1.2
Cc1nn(-c2ccccc2)c(C)c1NC(=O)COC(=O)/C=C/c1ccccc1	i	x
CCOC(=O)C1CCN(C(=O)COc2ccc3c(c2)OCO3)CC1	i	1.3
C=CCN(c1ccccc1)S(=O)(=O)c1ccc2c(c1)NC(=O)C(C)C(=O)N2 (stereo not drawn)	i	1.4
